Where “and” joins values, the source holds several entries; their conditions need not be identical. Equal values may be shown once. Compounds without any hit were thinned out: in the full panel of roughly 83,000, 20% have a hit.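 Single-concentration screen, 48 h exposure, 96-well plates. Endpoint: percent growth. Below 10 = active.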 A number with no mark means an inactive call. Calls of active or inactive are those of the source.

In this assay the test system is OVCAR-4 ovarian. In words: NCI-60 one-dose screen, 48 h (100 = growth as untreated, 0 = no growth, -100 = all killed). The following applies: 10 µM unless noted. The procedure: Growth inhibition of the OVCAR-4 human tumor cell line is measured as a screen for anti-cancer activity. Cells are grown in 96 well plates and exposed to the test compound for 48 hours. Compounds are tested at a single concentration, which is 10^-5 M for most compounds. The reported endpoint is percent growth (GI% or GIPRCNT), where numbers from 0 - 100% represent growth inhibition, and numbers from -100% - 0 represent cell death. For example, a value of 40 represents 60% growth inhibition. A value of 0 means no net growth occurred over the course of the experiment. A value of -40 indicates 40% of cells at the beginning of the experiment died by the end of the experiment. A value of -100 means all cells are dead at the end of the experiment.
NCI-60 Human Tumor Cell Lines Screen was performed using the standard one-dose NCI protocol, which is described in more detail at https://dtp.cancer.gov/discovery_development/nci-60/default.htm.
Compounds with GIPRCNT values below 10 were considered active. Activity score was based on GIPRCNT using the following formula: […]
Score is 0 for GIPRCNT values of 100 or above, 50 for GIPRCNT values of 0, and 100 for GIPRCNT values of -100.
Turning to `O=C1OC(c2ccccc2)=N/C1=C\c1ccccc1`, the growth is 113%.

Turning to `NC(Cc1c[nH]c2ccccc12)C(=O)O` (stereo not given), the growth is 108% and 102%.

For `CC(=O)Nc1ccc(S(N)(=O)=O)cc1`, the growth is 99.4% and 105%.

Turning to `CCc1cc(C)cc(O)c1`, the growth is 112%.

Turning to `Cc1ccc(=O)[nH]n1`, the growth is 112% and 122%.

`CN(C)CC1CCCCCC(CN(C)C)C1=O` (stereo not given): the growth is 79%.

As to `CC(C)(O)C(=O)O`, the growth was 105%.

As to `NC1CCC(C(=O)O)CC1` (stereo not given), the growth was 107% and 103%.

As to `CC(C)NCC(O)c1ccc(O)c(O)c1` (stereo not given), the growth was 107% and 110% and 97.1%.

With `c1ccc2c(c1)OC1OC2Oc2ccccc21`, the growth was 105%.

`CCCCCCCCCCNC(=O)CI`: the growth was -44.1% (active).

Turning to `N#CC(C#N)N=Nc1ccc(Cl)cc1`, the growth is 10.1%.

`CC1(C)COC(=S)N1`: the growth was 102%.

On to `Nc1nc(N)c2[nH]cnc2n1`, for which the growth was 88.5%.

Take `O=C1OC(C(O)C(O)CO)C(O)=C1O` (stereo not given): the growth was 106% and 112%.

On to `O=CN1CCCCC1`, for which the growth was 108%.

For `Nc1ncnc2c1ncn2C1OC(COP(=O)(O)O)C(O)C1O` (stereo not given), the growth is 126%.

For `NC(=O)NCCCC(N)C(=O)O` (stereo not given), the growth was 112%.

As to `CCCCNc1ccc(Nc2ccccc2)cc1`, the growth was 39%.

With `COc1ccc(C(=O)CC(c2ccccc2)C(C#N)c2ccccc2)cc1` (stereo not given), the growth is 88.8%.

For the compound `C#CCOC(=O)Nc1ccccc1`, the growth is 93.5%.

Consider `O=C(O)CCCl`, for which the growth was 98.8%.

As for `CCCCCCCCCCCCCCCCC(C(=O)O)C(O)(CC(=O)O)C(=O)O` (stereo not given), the growth is 108% and 21.3%.

For the compound `Fc1ccc([I+]c2ccc(F)cc2)cc1`, the growth was 52.1%.

Consider `O=[N+]([O-])c1cccc(SSc2cccc([N+](=O)[O-])c2)c1`, for which the growth is 105%.

For the compound `CC1CCC2(C(=O)O)CCC3(C)C(=CCC4C5(C)CCC(O)C(C)(C)C5CCC43C)C2C1C` (stereo not given), the growth is 59.3% and 84.2%.

Turning to `NN1CCOC(c2ccccc2)C1` (stereo not given), the growth was 119%.

Turning to `C/C(=C\c1ccccc1)c1ccccn1`, the growth was 106%.

For the compound `CC(=O)NCC(=O)c1ccc([N+](=O)[O-])cc1`, the growth was 113%.

`O=C1c2c(O)ccc(O)c2C(=O)c2c(NCCNCCO)ccc(NCCNCCO)c21`: the growth is -39.7% (active).

In the case of `N#CC(C#N)N=Nc1cc(Cl)ccc1Cl`, the growth is 98.9%.

For the compound `CC1=C/C(O)CC(=O)Cc2nc(co2)C(=O)N2CCC=C2C(=O)OC(C(C)C)C(C)/C=C\C(=O)NC/C=C\1` (stereo not given), the growth was 78.5%.

`CCOC(=O)c1c(C)cc(=O)oc1C`: the growth is 108%.

As to `Cn1cnc([N+](=O)[O-])c1Sc1ncn[nH]1`, the growth was 95.5%.

For the compound `O=c1[nH]cnc2c1ncn2C1OC(CO)C(O)C1O` (stereo not given), the growth was 126% and 118% and 117%.

Consider `Cc1cc2ccccc2cn1`, for which the growth was 108% and 90.4%.

In the case of `CC(C)NC(=O)N/C=C(\C#N)C(N)=O`, the growth is 105%.

Regarding `CC(=O)OC(C)C(=O)NCC(C)O` (stereo not given), the growth is 100%.

Take `c1ccc(CNCCNCc2ccccc2)cc1`: the growth was 103%.

Turning to `CN(C)c1ccc(/C=C\C(=O)c2ccccc2)cc1`, the growth was 105% and 109% and 104%.

The values above are taken from PubChem BioAssay (NCI).
